Sampled rows, rich in hits. Any-hit rate of the full collection: about 7.9%.
SW480 rereplic: A quantitative high throughput screen for small molecules that induce DNA re-replication in SW480 colon adenocarcinoma cells; 340,000 tested, 1.8% active; Potency, µM (highest dose often 46.1 µM), usual class: activators; SW480 DNA re-replication, Hoechst DNA content imaging, 48 h; AID 624297, 2012; also: nearly all actives have a fitted effect of over 55% in size
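Quantitative HTS format with DMSO vehicle controls; 48 hr drug incubation at 37 C, then 40 min Hoechst staining and scanning imager measurement at 405 nm excitation.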
HT1080 IDH1KD tx: qHTS for induction of synthetic lethality in tumor cells producing 2HG: qHTS for the HT-1080-IDH1KD cell line; HT-1080 IDH1 knockdown viability, ATP luminescence, 48 h; Potency, µM (titrated, usually from 46.1 µM), usual class: cytotoxic; 360,000 tested, 2% active; AID 686971, 2013
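Using the IDH1-knockdown HT-1080 line run in the same batch and compound series as the NT line, viability after 48 h at 37 °C was determined by CellTiter-Glo luminescence and expressed as % activity.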
HT1080-NT tox: qHTS for induction of synthetic lethality in tumor cells producing 2HG: qHTS for the HT-1080-NT fibrosarcoma cell line; 360,000 tested, 1.6% active; HT-1080-NT fibrosarcoma viability, CellTiter-Glo ATP luminescence, 48 h; Potency, µM (top dose mostly 46.1 µM), most hits filed as cytotoxic;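 also: NT is the 2HG producing partner of a matched IDH1 knockdown line; nearly all actives have a fitted effect of over 55% in size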
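750 cells/well, RPMI + 5% FBS; 2 h settle, compound pin-transfer, 48 h at 37 degrees C. CellTiter-Glo 10 min RT, luminescence. Normalized to DMSO and media-only wells.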
MCF10A rereplic: A quantitative high throughput screen for small molecules that induce DNA re-replication in MCF 10a normal breast cells; MCF 10A DNA re-replication, Hoechst nuclear intensity, 48 h; 350,000 tested, 2.9% active; Potency, µM (doses to about 46.1 µM), actives largely listed as activators; AID 624296, 2012; also: nearly all actives have a fitted effect of over 50% in size
KB-V1 cytotox: qHTS assay for MDR1-selective chemotherapeutics: Primary screen using the drug-selected MDR subline cells KB-V1; KB-V1 MDR cells viability, CellTiter-Glo, 72 h; Potency, µM (titrated, usually from 46.1 µM), most hits filed as cytotoxic; 400,000 tested, 3.4% active; also: nearly all actives have a fitted effect of over 60% in size
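Following 72 h at 37 degrees C with compound, KB-V1 cell viability was read by CellTiter-Glo luminescence, medium being phenol-red-free DMEM plus 10% FBS; concentration-response parameters came from normalized, curve-fitted qHTS data.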
KB-3-1 cytotox: qHTS assay for MDR1-selective chemotherapeutics: Primary screen using the parental adenocarcinoma cell KB-3-1 | KB-3-1 viability, CellTiter-Glo ATP luminescence, 72 h | Potency, µM (highest dose often 46.1 µM), hits mostly cytotoxic | 400,000 tested, 1.4% active; also: nearly all actives have a fitted effect of over 60% in size
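Cytotoxicity measured as CellTiter-Glo luminescence after 72 h at 37 C. Compound titrations were pinned onto drug-naive KB-3-1 parental adenocarcinoma cells grown in DMEM with 10% FBS, and normalized data fitted to concentration-response curves.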
Of the large screens only hits and unclear results are named; the others gave an inactive call; ! = repeats disagree. Calls follow the shape of the dose curve; as a rule, active = well fitted curve in the direction sought with a large enough effect; inconclusive = small, poorly fitted or top-dose-only effect, or another doubt; inactive = no such curve, though single readings can be large; an effect the other way counts as inactive or inconclusive.

COc1cc(C(=O)Nc2nc3ccc(S(C)(=O)=O)cc3s2)cc(OC)c1C	SW480 rereplic 18.4µM
Cc1ccnc(NC(=S)N2CCN(c3ccc(C#N)cc3)CC2)c1	none (no result: SW480 rereplic, HT1080 IDH1KD tx, HT1080-NT tox, MCF10A rereplic)
Fc1ccc(Nc2cccc3nccnc23)cc1	none
CC(=O)N(O)c1ccc(/C=C2\C=Cc3ccccc32)cc1	KB-V1 cytotox inconclusive (no result: SW480 rereplic, HT1080 IDH1KD tx, HT1080-NT tox, MCF10A rereplic)
CCN1CCN(c2ccc(NC(=O)c3ccc(F)cc3)cc2Cl)CC1	MCF10A rereplic inconclusive, KB-3-1 cytotox inconclusive
CCc1ccc(C2c3c(oc4ccc(F)cc4c3=O)C(=O)N2c2nc(C)c(C(=O)OC)s2)cc1 (configuration not stated)	none (no result: SW480 rereplic, HT1080 IDH1KD tx, HT1080-NT tox, MCF10A rereplic)
CCOc1ccccc1CN1CCCC(C(=O)Nc2cccc(-n3cccn3)c2)C1 (configuration not stated)	HT1080 IDH1KD tx 23µM, HT1080-NT tox 23µM, KB-3-1 cytotox inconclusive
COc1cc(/C=N/NC(=O)c2ccc(CN3c4cccc5cccc(c45)S3(=O)=O)cc2)cc(OC)c1O	MCF10A rereplic 16µM
Nc1nonc1C(=O)NCCNC(=O)c1ccccc1F	KB-V1 cytotox inconclusive
CCc1ccc(S(=O)(=O)c2nnn3c2nc(NCCC(C)C)c2cc(Cl)ccc23)cc1	none (no result: SW480 rereplic, HT1080 IDH1KD tx, HT1080-NT tox, MCF10A rereplic)
O=C1N/C(=N/N=C/c2ccccc2O)SC1Cc1ccc(F)cc1 (configuration not stated)	SW480 rereplic inconclusive, HT1080 IDH1KD tx 23µM, HT1080-NT tox inconclusive, KB-V1 cytotox inconclusive, KB-3-1 cytotox inconclusive
O=C1Nc2ccccc2CCC1Sc1nnc(-c2ccc(Cl)cc2)s1 (configuration not stated)	HT1080-NT tox inconclusive, KB-V1 cytotox 18µM, KB-3-1 cytotox 21µM
Nc1nonc1C(=O)NCCNS(=O)(=O)c1ccc(Br)cc1	MCF10A rereplic 18µM
COc1ccc(-c2cc(CNc3nc(NCc4ccccc4OC)nc4ccsc34)on2)cc1	HT1080 IDH1KD tx 14.6µM, HT1080-NT tox 18.4µM (no result: SW480 rereplic, MCF10A rereplic)
COc1ccccc1C(=O)NCC[N+](C)(C)C	none (no result: SW480 rereplic, MCF10A rereplic)
C[C@@H]1CN([C@H](C)CO)C(=O)CCCn2cc(nn2)CO[C@H]1CN(C)C(=O)c1ccncc1	none (no result: SW480 rereplic, MCF10A rereplic)
Cc1cccc(N2CCN(C(=O)c3cc4c(=O)n(C)c5ccccc5c4n3C)CC2)c1C	none
CCOC(=O)C1(C(F)(F)F)N=C(C(F)(F)F)Nc2ccc(F)cc21 (configuration not stated)	SW480 rereplic 13µM, KB-V1 cytotox inconclusive
Fc1ccccc1/C=N/NC(=S)Nc1ccc(Cl)cc1Cl	SW480 rereplic 3.3µM, HT1080 IDH1KD tx 3.3µM, HT1080-NT tox 5.2µM, MCF10A rereplic inconclusive, KB-V1 cytotox 1.5µM, KB-3-1 cytotox 8.2µM
CCOc1ccc(/C=C/c2ccc3ccccc3[n+]2C)cc1OCC	KB-3-1 cytotox inconclusive (no result: SW480 rereplic, HT1080 IDH1KD tx, HT1080-NT tox, MCF10A rereplic)
CCOc1ccccc1NC(=O)CSc1nc2nc(-c3cccs3)cc(C(F)(F)F)c2c(=O)[nH]1	HT1080 IDH1KD tx inconclusive, HT1080-NT tox inconclusive, MCF10A rereplic 16µM
COc1ccc(S(=O)(=O)N2CCCCCC2)cc1N(C)S(=O)(=O)c1ccc(Cl)cc1	HT1080-NT tox inconclusive, KB-V1 cytotox 21µM
Cc1ccc(C)c(OCC(=O)NCCNC(=O)COc2cc(C)ccc2C)c1	KB-V1 cytotox 18µM
CCOC(=O)CC(=O)Nc1ncnc2c1C(c1ccccc1)c1c(ccc3ccccc13)O2 (configuration not stated)	none (no result: HT1080 IDH1KD tx, HT1080-NT tox)
c1ccc(N2CC3CCc4ccccc4C3=N2)cc1 (configuration not stated)	SW480 rereplic 7.31µM, MCF10A rereplic 20.6µM
O=C(NCCc1ccccc1)c1cc(S(=O)(=O)N2CCOCC2)ccc1F	none
Cc1cccc(/C=C(\c2nc3ccccc3[nH]2)S(=O)(=O)c2ccccc2)c1	SW480 rereplic inconclusive, HT1080 IDH1KD tx 9.2µM, HT1080-NT tox 9.2µM, MCF10A rereplic 5.8µM, KB-V1 cytotox 18.4µM, KB-3-1 cytotox 4.11µM
Cc1ccc(OCC(=O)Nc2sc3c(c2C(N)=O)CCCC3)c(C(C)(C)C)c1	none (no result: SW480 rereplic, HT1080 IDH1KD tx, HT1080-NT tox, MCF10A rereplic)
c1ccc(CNc2nc(-c3ccccc3)nc3ccccc23)cc1	HT1080 IDH1KD tx inconclusive, KB-V1 cytotox inconclusive
COc1ccc(S(=O)(=O)N2CCCCCC2)cc1C(=O)NCc1cccs1	KB-V1 cytotox 8.2µM
CCOc1ccc(NC(=O)CSc2ncc(S(=O)(=O)c3ccc(F)c(C)c3)c(=O)[nH]2)cc1	none (no result: SW480 rereplic, HT1080 IDH1KD tx, HT1080-NT tox, MCF10A rereplic)
CCN(CC)c1ccc(-c2n[nH]c(=S)n2-c2ccccc2)cc1	SW480 rereplic inconclusive, HT1080 IDH1KD tx 21µM, HT1080-NT tox inconclusive, MCF10A rereplic inconclusive, KB-V1 cytotox 23µM, KB-3-1 cytotox 13µM
COc1cccc(C2CC(c3ccc(Br)cc3)=NN2C(=O)c2ccncc2)c1OC (configuration not stated)	HT1080 IDH1KD tx 18.4µM, HT1080-NT tox 18.4µM, MCF10A rereplic inconclusive, KB-V1 cytotox inconclusive, KB-3-1 cytotox 18.4µM
Cc1cccc(NC(=O)c2cc3c([nH]c2=O)CC(c2ccccc2)CC3=O)c1 (configuration not stated)	none (no result: SW480 rereplic, HT1080 IDH1KD tx, HT1080-NT tox, MCF10A rereplic)
CC(C)(C)c1ccc(CN(Cc2ccco2)c2cnc(S(C)(=O)=O)nc2C(=O)Nc2ccc(F)cc2)cc1	none (no result: SW480 rereplic, HT1080 IDH1KD tx, HT1080-NT tox, MCF10A rereplic)
O=C(Cn1cnc2c(nnn2Cc2ccccc2)c1=O)NCc1ccccc1Cl	none
Cn1c(=O)c2c(nc(SCC(=O)NCc3ccc4c(c3)OCO4)n2Cc2ccc(Cl)cc2)n(C)c1=O	KB-V1 cytotox 4.11µM

Screening results deposited in PubChem BioAssay by National Center for Advancing Translational Sciences (NCATS).
